Source: PubChem BioAssay
Activity calls are given as the source filed them. Unless noted, no rule for the calls is given here.

How the values were obtained:
[1] = compound effects on lung adenocarcinoma cell viability – A549, calcein-AM fluorescence, 48 h, basal, profiling panel (AID 1162); details: higher = more signal; also: test concentration not given here
[2] = compound effects on differentiated 3T3-L1 adipocyte viability – cell-based, 3T3-L1 adipocytes, calcein-AM fluorescence, 48 h, basal, profiling panel (AID 1163); details: 3T3-L1 adipocytes viability, higher = more signal; also: test concentration not given here
[3] = compound effects on hepatocellular carcinoma cell viability – HepG2, calcein-AM fluorescence, 48 h, basal, profiling panel (AID 1164); details: higher = more signal; also: test concentration not given here
[4] = compound effects on multiple myeloma cell viability – MM1S, calcein-AM fluorescence, 48 h, basal, profiling panel (AID 1165); details: higher = more signal;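 also: viability of MM1S multiple myeloma cells under basal unstimulated conditions; test concentration not given here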
[5] = calcein-AM signal in unstimulated myeloma cells – cell-based, calcein-AM fluorescence, 48 h, PK04 Diversity Set, profiling panel (AID 1166); details: RPMI8226 myeloma viability, higher = more signal;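 also: cells grown under basal conditions without added stimulus; test concentration not given here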
[6] = JC-1 mitochondrial signal, unstimulated HepG2 cells – cell-based, JC-1 fluorescence, 24 h, 100 nL compound, profiling panel (AID 1167); details: HepG2 mitochondrial potential, higher = more signal; also: test concentration not given here
[7] = JC-1 mitochondrial signal, unstimulated adipocytes – cell-based, JC-1 fluorescence, 3T3-L1 adipocytes, 24 h, 100 nL compound, profiling panel (AID 1168); details: JC-1 mitochondrial fluorescence, higher = more signal, called active from +8 up or from −8 down; also: test concentration not given here
[8] = JC-1 mitochondrial signal, unstimulated myeloma cells – cell-based, JC-1 fluorescence, RPMI8226, 24 h, 100 nL compound, profiling panel (AID 1169); details: JC-1 mitochondrial potential fluorescence, higher = more signal; also: test concentration not given here
[9] = JC-1 mitochondrial signal, unstimulated MM1S myeloma – cell-based, JC-1 fluorescence, 24 h, 100 nL compound, profiling panel (AID 1170); details: MM1S mitochondrial potential, higher = more signal; also: test concentration not given here
[10] = resazurin metabolic signal in A549 cells – cell-based, resazurin fluorescence, 24 h, PK04 Diversity Set, profiling panel (AID 1171); details: A549 viability, higher = more signal, called active from +8 up or from −8 down; also: test concentration not given here
[11] = resazurin metabolic signal in HepG2 cells – cell-based, resazurin fluorescence, 24 h, PK04 Diversity Set, profiling panel (AID 1172); details: HepG2 viability, higher = more signal; also: test concentration not given here
[12] = budding yeast growth changes without added modifier – OD600, strain BY4716, 24 h, basal condition, primary screen (AID 1173); details: S. cerevisiae BY4716 growth, OD600, 24 h; higher = more signal, called active from +8 up or from −8 down
[13] = viability profiling in MM1S myeloma cells – cell-based, resazurin fluorescence, basal, 24 h, PK04 Diversity Set, profiling panel (AID 1174); details: higher = more signal, called active from +8 up or from −8 down; also: test concentration not given here
[14] = molecular target: Dihydroorotate dehydrogenase (quinone), mitochondrial (Plasmodium falciparum (isolate 3D7)) (UniProt Q08210); test: inhibition of P. falciparum DHODH – biochemical, C-terminal His tag, absorbance 600 nm, primary screen (AID 1175); details: PfDHODH enzyme, DCIP absorbance 600 nm; higher = more signal, called active from +8 up or from −8 down;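 also: recombinant parasite enzyme with a five histidine tag at its C terminus; test concentration not given here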
[15] = inhibition of PAO1 biofilm formation – strain PAO1, LB-PBS medium, absorbance 600 nm, primary screen (AID 1176); also: test concentration not given here; details: P. aeruginosa PAO1 growth/biofilm, A600, 12 h; higher = more signal
[16] = growth modulation of vineyard yeast isolate – strain RM11-1a, OD600, basal, 24 h, primary screen (AID 1177);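 also: cultures grown under basal conditions with no added stressor; test concentration not given here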; details: S. cerevisiae RM11-1a growth, OD600, 24 h; higher = more signal, called active from +8 up or from −8 down
[17] = growth of efflux-deficient E. coli DRC39 – strain DRC39, OD650, 24 h, E. coli filamentation inducers, primary screen (AID 1178);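 also: growth measured as culture turbidity by optical density at 650 nm; test concentration not given here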; details: E. coli DRC39 acrAB, higher = more signal, called active from +8 up or from −8 down
[18] = growth of efflux-deficient E. coli DRC39 – strain DRC39, OD650, 48 h, E. coli filamentation inducers, primary screen (AID 1179);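 also: screen aims at cell division blockers that make cells filament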; details: E. coli DRC39 delta-acrAB growth, higher = more signal, called active from +8 up or from −8 down
[19] = viability profiling in RPMI8226 myeloma cells – cell-based, resazurin fluorescence, basal, 24 h, PK04 Diversity Set, profiling panel (AID 1180); details: higher = more signal;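 also: RPMI8826 multiple myeloma cell line at 5000 cells per well; test concentration not given here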
[20] = molecular target: E3 ubiquitin-protein ligase XIAP (Homo sapiens) (UniProt P98170); test: small molecules binding XIAP protein – biophysical, small-molecule microarray, fluorescence 635 nm, primary screen (AID 1181); details: higher = more signal;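 also: score merges 667 nm emission and signal to noise over triplicate slides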
Chain of E3 ubiquitin-protein ligase XIAP (Homo sapiens) (P98170 whole entry, looked up): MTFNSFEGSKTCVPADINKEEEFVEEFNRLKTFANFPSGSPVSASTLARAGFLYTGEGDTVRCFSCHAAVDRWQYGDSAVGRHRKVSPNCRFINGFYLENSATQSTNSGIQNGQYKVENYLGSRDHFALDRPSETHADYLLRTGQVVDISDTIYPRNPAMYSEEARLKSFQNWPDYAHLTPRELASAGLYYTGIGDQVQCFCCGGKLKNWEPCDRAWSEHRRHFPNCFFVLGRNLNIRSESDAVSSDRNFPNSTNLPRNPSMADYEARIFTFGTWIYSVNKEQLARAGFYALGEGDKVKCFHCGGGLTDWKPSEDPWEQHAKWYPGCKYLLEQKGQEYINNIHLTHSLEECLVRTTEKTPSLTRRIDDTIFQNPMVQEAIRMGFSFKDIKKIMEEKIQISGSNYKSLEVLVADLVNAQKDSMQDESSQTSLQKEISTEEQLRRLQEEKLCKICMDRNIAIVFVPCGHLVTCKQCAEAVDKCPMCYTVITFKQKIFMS

Chain of Dihydroorotate dehydrogenase (quinone), mitochondrial (Plasmodium falciparum (isolate 3D7)) (Q08210 whole entry, looked up): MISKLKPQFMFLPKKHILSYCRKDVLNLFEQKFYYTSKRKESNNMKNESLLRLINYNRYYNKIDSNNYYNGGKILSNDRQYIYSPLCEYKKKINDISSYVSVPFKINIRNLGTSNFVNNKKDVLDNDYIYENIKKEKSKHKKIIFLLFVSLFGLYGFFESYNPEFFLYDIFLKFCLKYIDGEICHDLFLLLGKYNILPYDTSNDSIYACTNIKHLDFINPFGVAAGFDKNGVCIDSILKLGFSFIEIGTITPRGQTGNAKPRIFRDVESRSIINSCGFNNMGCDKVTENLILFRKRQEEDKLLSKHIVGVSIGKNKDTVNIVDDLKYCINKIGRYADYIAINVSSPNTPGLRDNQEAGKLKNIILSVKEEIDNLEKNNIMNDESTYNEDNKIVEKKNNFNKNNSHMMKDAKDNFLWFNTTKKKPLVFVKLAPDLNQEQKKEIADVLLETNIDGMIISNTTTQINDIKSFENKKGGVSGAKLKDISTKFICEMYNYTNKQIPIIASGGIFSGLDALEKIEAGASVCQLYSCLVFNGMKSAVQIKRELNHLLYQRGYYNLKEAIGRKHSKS

| Compound | z-score [1] | z-score [2] | z-score [3] | z-score [4] | z-score [5] | z-score [6] | z-score [7] | z-score [8] | z-score [9] | z-score [10] | z-score [11] | z-score [12] | z-score [13] | composite z-score [14] | z-score [15] | z-score [16] | z-score [17] | z-score [18] | z-score [19] | composite z-score [20] |
| --- | --- | --- | --- | --- | --- | --- | --- | --- | --- | --- | --- | --- | --- | --- | --- | --- | --- | --- | --- | --- |
| COCCOC(=O)N1C(=O)[C@@]2(c3cc(C#CCNC(N)=O)ccc31)[C@H](c1ccc(O)cc1)N1[C@H](c3ccccc3)[C@H](c3ccccc3)OC(=O)[C@H]1[C@@H]2C(=O)Nc1nc2ccccc2s1 | 1.7 | 0.663 | 0.461 | 0.553 | -0.397 | -2.95 | 1.56 (inactive) | -1.03 | 0.189 | 1.69 (inactive) | 1.51 | -2.16 (inactive) | 1.38 (inactive) | -1.96 (inactive) | 3.22 (inactive) | -2.47 (inactive) | 2.74 (inactive) | 2.74 (inactive) | 0.803 | -0.115 |
| O=C1O[C@H](c2ccccc2)[C@H](c2ccccc2)N2[C@H]1[C@@H](C(=O)O)[C@]1(C(=O)Nc3ccc(C#CC4=CCCCC4)cc31)[C@H]2c1ccc(OCCO)cc1 | 0.199 | -0.774 | 0.122 | -2.72 | -4.06 | -4.3 | -3.28 (inactive) | -0.949 | -1.53 | 0.729 (inactive) | 0.732 | 0.0899 (inactive) | 0.533 (inactive) | -14.1 (active) | 3.39 (inactive) | 1.26 (inactive) | 0.668 (inactive) | -0.175 (inactive) | -0.219 | -0.271 |
| CCC(CC)C(O)C1C=CC2C(=O)N(c3ccccc3)C(=O)C2N1Nc1ccc(C#N)cc1 (stereo not given) | 0.313 | -0.534 | -0.136 | 0.436 | -0.452 | -1.03 | -1.29 (inactive) | -0.659 | -0.0284 | 0.158 (inactive) | -0.813 | -0.174 (inactive) | -0.253 (inactive) | -1.69 (inactive) | 1.55 (inactive) | -0.358 (inactive) | -0.698 (inactive) | 0.133 (inactive) | -0.308 | -0.101 |
| CCCCC(CC)C(O)C1C=CC2C(=O)N(c3ccccc3)C(=O)C2N1Nc1ccccc1 (stereo not given) | -0.5 | 0.0749 | -0.315 | -0.137 | -0.841 | -2.35 | 0.633 (inactive) | -0.48 | 0.00945 | -0.885 (inactive) | -1.3 | -1.14 (inactive) | -1.51 (inactive) | -0.524 (inactive) | 0.462 (inactive) | -0.347 (inactive) | -0.556 (inactive) | -0.945 (inactive) | -1.42 | 0.387 |
| C=CCOC(=O)[C@H]1[C@@H]2C(=O)O[C@@H](c3ccccc3)[C@@H](c3ccccc3)N2[C@@H](c2ccc(OCCOC(=O)[C@@H]3C[C@@H]4C(=O)N5CCC[C@H]5C(=O)N4[C@@H]3c3ccc(O)cc3)cc2)[C@]12C(=O)Nc1ccccc12 | 0.924 | 0.038 | -0.139 | 0.603 | 0.876 | -1.42 | 1.74 (inactive) | -0.212 | -0.786 | 0.362 (inactive) | 0.196 | 0.865 (inactive) | 0.841 (inactive) | -0.379 (inactive) | 0.957 (inactive) | 2.73 (inactive) | 0.468 (inactive) | 0.971 (inactive) | 1.71 | 0.224 |
| O=C1C[C@]2(c3ccc([N+](=O)[O-])cc3)C(=O)N(CC(F)(F)F)c3cc(CO)ccc3[C@H]2N1CC12CC3CC(CC(C3)C1)C2 | 0.831 | -0.425 | 0.655 | 0.489 | 0.0342 | 0.91 | -1.2 (inactive) | 0.308 | -0.964 | -0.399 (inactive) | 0.961 | 0.695 (inactive) | -1.2 (inactive) | -3.73 (inactive) | 0.503 (inactive) | -0.319 (inactive) | 0.973 (inactive) | 0.672 (inactive) | -0.157 | -0.222 |
| COCCOC(=O)N1C(=O)[C@@]2(c3cc(C#CCC(C(=O)OC)C(=O)OC)ccc31)[C@H](C(=O)N1CCCCCCC1)[C@H]1C(=O)O[C@H](c3ccccc3)[C@H](c3ccccc3)N1[C@@H]2c1ccc(OCCO)cc1 | 0.855 | 1.27 | 1.19 | -0.38 | 0.185 | 0.322 | -5 (inactive) | -0.812 | -1.41 | 1.33 (inactive) | 2.14 | 0.905 (inactive) | 0.281 (inactive) | -0.352 (inactive) | 1.3 (inactive) | 2.41 (inactive) | 0.027 (inactive) | 0.271 (inactive) | 0.437 | 0.611 |
| O=C1C2C=CC(C(O)c3ccc(-c4ccccc4)s3)N(n3cnnc3)C2C(=O)N1Cc1ccccc1 (stereo not given) | -0.787 | -0.293 | -0.638 | -0.593 | -1.87 | -0.666 | -0.878 (inactive) | -0.128 | 0.871 | -1 (inactive) | -0.295 | 1.07 (inactive) | -0.559 (inactive) | 0.267 (inactive) | 0.092 (inactive) | 0.766 (inactive) | -0.27 (inactive) | -0.0301 (inactive) | -0.259 | 0.296 |
| C=CCOC(=O)[C@H]1[C@@H]2C(=O)O[C@@H](c3ccccc3)[C@@H](c3ccccc3)N2[C@@H](c2ccc(OCCOC(=O)[C@@H]3C[C@@H]4C(=O)NCC(=O)N4[C@@H]3c3ccc(O)cc3)cc2)[C@]12C(=O)Nc1ccccc12 | 0.422 | 0.905 | 1.49 | -0.459 | 0.776 | -1.35 | -0.577 (inactive) | -0.831 | -1.12 | 0.677 (inactive) | 0.558 | -0.0301 (inactive) | 1.56 (inactive) | -0.803 (inactive) | 2.05 (inactive) | -1.38 (inactive) | 0.971 (inactive) | 1.61 (inactive) | 0.765 | -0.121 |
